Reference: PubChem BioAssay AID1159580 (chemical genetic matrix, 2015)
The campaign covered roughly 5,500 compounds. About 2,000 (36%) were called active. About 18% were inconclusive and are not listed. This is one part of the list. A number with no mark means an inactive call. No stated cut-off is given here; in the data, active means normalized growth mostly below about 0.91 (no sharp cut-off); inconclusive means no clear call, values can overlap the other calls; inactive means mostly above about 0.92.

Test: chemical genetic growth profiling, strain panel (AID 1159580);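 further: tested at 20 µM; growth read once vehicle control cultures reached saturation at 30 °C; 1 = growth at the plate median or of vehicle wells; lower values mean less growth of the strain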
Details: S. cerevisiae deletion strains, growth OD
[1] = locus YAL040C, strain CLN3, active compounds read low
[2] = locus YDR363W, strain ESC2, active compounds read low
[3] = locus YER002W, strain NOP16, active compounds read low
[4] = locus YNL153C, strain GIM3, active compounds read low
[5] = locus YNL175C, strain NOP13, active compounds read low
[6] = locus YNL197C, strain WHI3, active compounds read low
[7] = locus YNL224C, strain SQS1, active compounds read low
[8] = locus YOR083W, strain WHI5 (second series), active compounds read low
[9] = locus YPL241C, strain CIN2, active compounds read low
[10] = locus YMR307W, strain GAS1, active compounds read low

In the case of C=CCN1CCc2c(cc(O)c(O)c2Br)[C@@H](c2ccccc2)C1, the normalized growth [1] is reported as 1.03, the normalized growth [2] is reported as 0.8 (active) and the normalized growth [3] is reported as 1. It also gave a normalized growth [4] of 0.945, a normalized growth [5] of 1.04 and a normalized growth [6] of 0.98. For the same compound, the normalized growth [7] was 1.02, the normalized growth [8] was 0.987 and the normalized growth [9] was 0.122 (active).

CN1CCc2c(cc(O)c(O)c2Cl)C(c2cccc(Cl)c2)C1 (stereo not drawn) gave a normalized growth [1] of 1.07, a normalized growth (locus YCL061C, strain MRC1 (second series), active compounds read low) of 0.945 and a normalized growth [2] of 0.962. The normalized growth [3] was 1.01, the normalized growth (locus YJR075W, strain HOC1, active compounds read low) was 0.837 (active) and the normalized growth [10] was 0.993. It also gave a normalized growth [5] of 1, a normalized growth [6] of 0.991 and a normalized growth [7] of 1.01. For the same compound, the normalized growth (locus YNL322C, strain KRE1, active compounds read low) was 0.917, the normalized growth [8] was 0.982 and the normalized growth (locus YPL055C, strain LGE1, active compounds read low) was 0.466 (active). The normalized growth [9] was 0.927 (active).

With O=C(CC[N+](=O)[O-])OC[C@H]1O[C@@H](O)[C@H](OC(=O)CC[N+](=O)[O-])[C@@H](OC(=O)CC[N+](=O)[O-])[C@@H]1OC(=O)CC[N+](=O)[O-] the normalized growth (locus YBR021W, strain FUR4, active compounds read low) was 1.04, the normalized growth (locus YBR229C, strain ROT2, active compounds read low) was 1.02 and the normalized growth (locus YCL029C, strain bik1, active compounds read low) was 1.01. It also gave a normalized growth (locus YDL035C, strain GPR1, active compounds read low) of 1.08, a normalized growth (locus YDL074C, strain BRE1, active compounds read low) of 1.18 and a normalized growth (locus YDL101C, strain DUN1, active compounds read low) of 1.02. The normalized growth (locus YDL185W, strain tfp1, active compounds read low) was 1.01, the normalized growth (locus YDL192W, strain arf1, active compounds read low) was 1.03 and the normalized growth (locus YDR101C, strain arx1, active compounds read low) was 1.01. For the same compound, the normalized growth (locus YDR150W, strain NUM1, active compounds read low) was 1.03, the normalized growth (locus YDR162C, strain NBP2, active compounds read low) was 1.05 and the normalized growth (locus YDR318W, strain mcm21, active compounds read low) was 1.03. It also gave a normalized growth (locus YDR388W, active compounds read low) of 0.999, a normalized growth (locus YDR502C, strain sam2, active compounds read low) of 1.02 and a normalized growth (locus YEL061C, strain CIN8, active compounds read low) of 1.03. The normalized growth (locus YER110C, active compounds read low) was 0.998, the normalized growth (locus YER155C, strain BEM2, active compounds read low) was 1.01 and the normalized growth (locus YER167W, strain BCK2, active compounds read low) was 1.02. It also gave a normalized growth (locus YGL078C, strain dbp3, active compounds read low) of 1, a normalized growth (locus YGL086W, strain mad1, active compounds read low) of 1.01 and a normalized growth (locus YGL248W, strain PDE1, active compounds read low) of 1.05. It also gave a normalized growth (locus YGR135W, strain pre9, active compounds read low) of 1.01, a normalized growth (locus YGR252W, strain gcn5, active compounds read low) of 1.04 and a normalized growth (locus YHR030C, strain SLT2, active compounds read low) of 1.02. It also gave a normalized growth (locus YHR079C, strain IRE1 (second series), active compounds read low) of 0.998, a normalized growth (locus YHR094C, strain hxt1, active compounds read low) of 1.01 and a normalized growth (locus YHR129C, strain ARP1, active compounds read low) of 1.04. For the same compound, the normalized growth (locus YHR200W, strain rpn10, active compounds read low) was 1.02, the normalized growth (locus YIL066C, strain RNR3, active compounds read low) was 1.04 and the normalized growth (locus YIL073C, strain SPO22, active compounds read low) was 1.13. The normalized growth (locus YIL125W, strain kgd1, active compounds read low) was 1, the normalized growth (locus YIR030C, strain dcg1, active compounds read low) was 1.03 and the normalized growth (locus YJL095W, strain BCK1, active compounds read low) was 1.08. The normalized growth (locus YJL134W, strain LCB3, active compounds read low) was 1.02, the normalized growth (locus YJL168C, strain set2, active compounds read low) was 1.01 and the normalized growth (locus YJL187C, strain SWE1 (second series), active compounds read low) was 1.04. The normalized growth (locus YKL009W, strain mrt4, active compounds read low) was 0.993, the normalized growth (locus YKL068W, active compounds read low) was 1 and the normalized growth (locus YKL085W, strain MDH1 (second series), active compounds read low) was 1.01. It also gave a normalized growth (locus YKL085W, strain MDH1, active compounds read low) of 1.01, a normalized growth (locus YKR001C, strain vps1, active compounds read low) of 1.07 and a normalized growth (locus YLR039C, strain RIC1, active compounds read low) of 1.23. It also gave a normalized growth (locus YLR058C, strain SHM2, active compounds read low) of 1.03, a normalized growth (locus YLR102C, strain apc9, active compounds read low) of 0.991 and a normalized growth (locus YLR268W, strain sec22, active compounds read low) of 1.04. For the same compound, the normalized growth (locus YLR330W, strain CHS5, active compounds read low) was 1.03, the normalized growth (locus YLR342W, strain FKS1 (second series), active compounds read low) was 1.06 and the normalized growth (locus YLR371W, strain rom2, active compounds read low) was 1.02. It also gave a normalized growth (locus YLR418C, strain cdc73, active compounds read low) of 1.15, a normalized growth (locus YML016C, strain PPZ1, active compounds read low) of 1.02 and a normalized growth (locus YML032C, strain rad52, active compounds read low) of 0.999. The normalized growth (locus YML124C, strain tub3, active compounds read low) was 1.02, the normalized growth (locus YMR078C, strain ctf18, active compounds read low) was 1.01 and the normalized growth (locus YMR223W, strain ubp8, active compounds read low) was 1.02. It also gave a normalized growth [10] of 1.24, a normalized growth (locus YNL067W, strain RPL9B, active compounds read low) of 1.02 and a normalized growth [4] of 1.05. The normalized growth (locus YNL233W, strain BNI4, active compounds read low) was 1.08, the normalized growth (locus YNL250W, strain rad50, active compounds read low) was 0.995 and the normalized growth (locus YNL271C, strain bni1, active compounds read low) was 1.01. It also gave a normalized growth (locus YNL298W, strain CLA4, active compounds read low) of 1.01, a normalized growth (locus YNL307C, strain MCK1, active compounds read low) of 1.01 and a normalized growth (locus YNR052C, strain pop2, active compounds read low) of 1. The normalized growth (locus YOL012C, strain htz1) was 1.02, the normalized growth (locus YOL147C, strain pex11, active compounds read low) was 0.996 and the normalized growth (locus YOR061W, strain CKA2, active compounds read low) was 1.02. It also gave a normalized growth (locus YOR069W, strain VPS5, active compounds read low) of 1.02, a normalized growth (locus YOR136W, strain idh2, active compounds read low) of 1.01 and a normalized growth (locus YOR144C, strain elg1, active compounds read low) of 1. The normalized growth (locus YOR184W, strain ser1, active compounds read low) was 1.03, the normalized growth (locus YOR316C, strain cot1, active compounds read low) was 0.992 and the normalized growth (locus YPR119W, strain clb2, active compounds read low) was 0.998. It also gave a normalized growth (locus YPR141C, strain kar3, active compounds read low) of 1, a normalized growth (locus YPR163C, strain tif3, active compounds read low) of 1.01 and a normalized growth (locus YPR167C, strain met16, active compounds read low) of 1.02. It also gave a normalized growth (strain wtn01, active compounds read low) of 1.02.
